Assay: inhibition of PAO1 biofilm formation – strain PAO1, LB-PBS medium, absorbance 600 nm, primary screen (AID 1176)
Conditions: P. aeruginosa PAO1 growth/biofilm, A600, 12 h; higher = more signal
Note: test concentration not given here.

z-score, inactive:
CCOC(=O)CCN1C(=O)[C@H]2[C@H]3[C@H](O)[C@H](O)CC(=O)[C@@H]3CC[C@H]2C1=O -0.708
COC(=O)[C@H](CCSC)NC(=O)CC=C[C@@H](C)CO -0.895
CCOC(=O)[C@H](Cc1ccccc1)NC(=O)CCC1CC(OC(=O)NCc2cccc3ccccc23)CC2(CCCC(COC(=O)NCCOc3ccccc3)O2)O1 (stereo not given in full) -0.0448
COc1ccc(COC(=O)NN=C2C[C@@H](O)[C@@H](O)[C@@H]3[C@@H]4C(=O)N(c5cccc(Oc6ccccc6)c5)C(=O)[C@@H]4CC[C@H]23)cc1 -0.872
COc1ccc(OC[C@@H]2CC3[C@@H](c4ccc(Br)cc4)[C@H](C)CC[C@H]3C(=O)O2)cc1 (stereo not given in full) -0.315
COC(=O)[C@H](C)NC(=O)CCC1CC(OC(=O)NCc2cccc3ccccc23)CC2(CCCC(COC(=O)NCCc3ccccc3OC)O2)O1 (stereo not given in full) 0.639
COc1ccc(OC[C@@H](CO)OC)cc1 -0.364
COc1ccc(COC(=O)NN=C2C[C@@H](O)[C@@H](O)[C@@H]3[C@@H]4C(=O)N(C[C@@H]5CCCO5)C(=O)[C@@H]4CC[C@@H]23)cc1 0.328
CCOC(=O)[C@H](CC(C)C)NC(=O)CCC1CC(OC(=O)NCc2ccc3c(c2)OCO3)CC2(CCCC(COC(=O)NCCOc3ccccc3)O2)O1 (stereo not given in full) -0.564
C=CC[C@@H]1C=C[C@H](ON=C(C)CCN2CCCCc3nc(C)c(C)cc32)[C@@H](CO)O1 0.323
C[C@@H](c1ccccc1)N1C(=O)[C@H]2[C@H]3[C@H](O)[C@H](O)CC(=NOC[C@@H](O)COCc4ccco4)[C@H]3CC[C@H]2C1=O 0.118
COc1ccc(O[C@H]2C=C[C@@H](C#Cc3ccccc3)O[C@@H]2CO)cc1 0.0372
COC(=O)[C@@H]1CC[C@H](C)[C@@H](c2ccc(Br)cc2)N1C[C@@H](O)CN=[N+]=[N-] 0.733
CC(C)=CCCC(C)=CCON=C1C[C@@H](O)[C@@H](O)[C@@H]2[C@@H]3C(=O)N(Cc4ccc5c(c4)OCO5)C(=O)[C@@H]3CC[C@@H]12 -0.437

Assay: growth modulation of vineyard yeast isolate – strain RM11-1a, OD600, basal, 24 h, primary screen (AID 1177);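 note: cultures grown under basal conditions with no added stressor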
Conditions: S. cerevisiae RM11-1a growth, OD600, 24 h; higher = more signal, called active from +8 up or from −8 down

z-score, inactive:
C=CC[C@@H]1C=C[C@H](ON=CC[C@@H]2C=C[C@H](OC(C)=O)[C@@H](COC(C)=O)O2)[C@@H](CO)O1 0.879
C=CC[C@@H]1C=C[C@H](ON=C(C)CCN2CCCc3nc(C)c(C)cc32)[C@@H](CO)O1 0.662
CC(=O)OC[C@H]1O[C@H](CC=NO[C@H](C)c2cn([C@@H]3COC[C@H]3O)nn2)C=C[C@@H]1OC(C)=O -1.9
CC(=O)OC[C@H]1O[C@H](CCON=C(C)CCN2CCCc3nc(C)c(C)cc32)C=C[C@@H]1OC(C)=O 1.3
CO[C@H]1COC(=O)[C@H](CCSC)NC(=O)CC=C[C@@H](C)[C@H](OC)COC(=O)[C@@H](OCc2ccccc2)C=C[C@@H]1C -0.208
CN1CCc2nc(-c3ccccc3)c(-c3ccccc3)cc2C1 0.298
CON=C(C)CCN1CCc2nc(-c3ccccc3)c(-c3ccccc3)cc2C1 0.886
CCN1C(=O)[C@H]2[C@@H]3C(=CC[C@H]2C1=O)C(=O)[C@H]1O[C@H]1[C@H]3O -0.628
CC(C)C(=O)N[C@H]1CCCN1C(=O)C=Cc1ccccc1 1.18
CCOC(=O)[C@H](CC(C)C)NC(=O)CCC1CC(OC(=O)NCc2ccc3c(c2)OCO3)CC2(CCCC(COC(=O)NCCC(C)C)O2)O1 (stereo not given in full) 0.175
COC(=O)CC=C[C@@H](C)[C@@H](C=NOC[C@@H](O)COCc1ccco1)NS(=O)(=O)c1ccc(C)cc1 0.186
CON=C(C)CCN1CCCCc2nc(C)c(C)cc21 -0.11
CC(=O)OC[C@H]1O[C@H](CCON=C(C)C)C=C[C@@H]1OC(C)=O 0.404
O=C1CCCC=C1C(O)C1CCCCC1 (stereo not given) -0.647
COC(=O)CC=C[C@@H](C)[C@@H](C=NOC[C@@H](C)[C@H](OCc1ccccc1)C(C)C)OC 0.169
COC(=O)[C@H](C)NC(=O)CC=C[C@@H](C)[C@@H]1C=C[C@H](O)[C@@H](CO)O1 0.253
C[C@@H](c1ccccc1)N1C(=O)[C@H]2[C@H]3[C@H](O)[C@H](O)CC(=NOCc4ccccc4)[C@@H]3CC[C@H]2C1=O -0.183
O=C1[C@H]2[C@H]3[C@H](O)[C@H](O)CC(=NOC[C@@H](O)COCc4ccco4)[C@@H]3CC[C@H]2C(=O)N1Cc1ccc2c(c1)OCO2 0.865
CCCNC(=O)OC[C@H]1O[C@H](CCON=C2C[C@@H](O)[C@@H](O)[C@@H]3[C@@H]4C(=O)N(CC)C(=O)[C@@H]4CC[C@@H]23)C=C[C@@H]1Oc1ccc(OC)cc1 -0.32
CC(C)CON=C1C[C@@H](O)[C@@H](O)[C@@H]2[C@@H]3C(=O)N(Cc4ccc5c(c4)OCO5)C(=O)[C@@H]3CC[C@@H]12 0.64
COc1ccc(COC(=O)NN=C2C[C@@H](O)[C@@H](O)[C@@H]3[C@@H]4C(=O)N([C@@H](C)c5ccccc5)C(=O)[C@@H]4CC[C@@H]23)cc1 -0.887
C[C@@H]1CC[C@H]2C(=O)N3[C@@H](CC[C@@H](C)[C@@H]3c3ccc(Br)cc3)C(=O)N2[C@H]1c1ccc(Br)cc1 0.973
CCOC(=O)CCN1C(=O)[C@H]2[C@H]3[C@H](O)[C@H](O)CC(=O)[C@@H]3CC[C@H]2C1=O -0.405
COC(=O)[C@H](CCSC)NC(=O)CC=C[C@@H](C)CO 0.489
CCOC(=O)[C@H](Cc1ccccc1)NC(=O)CCC1CC(OC(=O)NCc2cccc3ccccc23)CC2(CCCC(COC(=O)NCCOc3ccccc3)O2)O1 (stereo not given in full) -1.17
COc1ccc(COC(=O)NN=C2C[C@@H](O)[C@@H](O)[C@@H]3[C@@H]4C(=O)N(c5cccc(Oc6ccccc6)c5)C(=O)[C@@H]4CC[C@H]23)cc1 -1.02
COc1ccc(OC[C@@H]2CC3[C@@H](c4ccc(Br)cc4)[C@H](C)CC[C@H]3C(=O)O2)cc1 (stereo not given in full) 0.0086
COC(=O)[C@H](C)NC(=O)CCC1CC(OC(=O)NCc2cccc3ccccc23)CC2(CCCC(COC(=O)NCCc3ccccc3OC)O2)O1 (stereo not given in full) 1.61
COc1ccc(OC[C@@H](CO)OC)cc1 -0.334
COc1ccc(COC(=O)NN=C2C[C@@H](O)[C@@H](O)[C@@H]3[C@@H]4C(=O)N(C[C@@H]5CCCO5)C(=O)[C@@H]4CC[C@@H]23)cc1 0.513
CCOC(=O)[C@H](CC(C)C)NC(=O)CCC1CC(OC(=O)NCc2ccc3c(c2)OCO3)CC2(CCCC(COC(=O)NCCOc3ccccc3)O2)O1 (stereo not given in full) 1.21
C=CC[C@@H]1C=C[C@H](ON=C(C)CCN2CCCCc3nc(C)c(C)cc32)[C@@H](CO)O1 0.334
C[C@@H](c1ccccc1)N1C(=O)[C@H]2[C@H]3[C@H](O)[C@H](O)CC(=NOC[C@@H](O)COCc4ccco4)[C@H]3CC[C@H]2C1=O -0.286
COc1ccc(O[C@H]2C=C[C@@H](C#Cc3ccccc3)O[C@@H]2CO)cc1 -0.76
COC(=O)[C@@H]1CC[C@H](C)[C@@H](c2ccc(Br)cc2)N1C[C@@H](O)CN=[N+]=[N-] -0.492
CC(C)=CCCC(C)=CCON=C1C[C@@H](O)[C@@H](O)[C@@H]2[C@@H]3C(=O)N(Cc4ccc5c(c4)OCO5)C(=O)[C@@H]3CC[C@@H]12 0.268

— PubChem BioAssay
